# This is a sample that favours compounds with a hit; in the whole collection about 0.97% have one here.
# AGP1-GFP MLPCN – alters AGP1-GFP fluorescence in TOR pathway yeast screen; GFP response vs DMSO, % at 10 µM; AID 2066; S. cerevisiae AGP1-GFP multiplex flow cytometry, 3 h; GFP as percent of DMSO wells; 320,000 tested, 0.02% active;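 active means GFP response relative to DMSO above a set limit, near screen average plus 3 SD, cut at about 150% in these data; inconclusive means fewer than 70 cells counted for the yeast strain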;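 further: median GFP channel fluorescence of the gated AGP1 strain per well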
# CIT2 TOR yeast – modulators of TOR pathway CIT2-GFP in S. cerevisiae; S. cerevisiae CIT2-GFP strain, flow cytometry, 3 h; 100 means same as DMSO wells; 320,000 tested, 0.065% active; GFP response vs DMSO, % at 10 µM;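 active means GFP response relative to DMSO above a set limit, near the screen mean plus 3 SD, cut at about 150% in these data; inconclusive means Fewer than 70 cells measured for a yeast strain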;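 further: ratio of well median GFP fluorescence to mean of DMSO wells on the plate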
# JMJD2C inh – inhibitors of human GASC-1 (JMJD2C) demethylase. GST-JMJD2C(1-420) H3K9me3 demethylation, DELFIA europium. inhibition, % at 2.35 µM. 330,000 tested, 0.069% active. AID 2099;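 active means more than half of a compound's replicate wells show inhibition beyond 50%, single wells judged on their own value; inconclusive means some, but no more than half, of replicates pass 50% inhibition; inactive means no replicate passes 50% inhibition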;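 further: signal counts dimethyl H3K9 product captured on neutravidin plate; 0% = median of DMSO wells and 100% = 0.3 times that DMSO median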
# Target sequence (Q9H3R0 1-420 limits assumed): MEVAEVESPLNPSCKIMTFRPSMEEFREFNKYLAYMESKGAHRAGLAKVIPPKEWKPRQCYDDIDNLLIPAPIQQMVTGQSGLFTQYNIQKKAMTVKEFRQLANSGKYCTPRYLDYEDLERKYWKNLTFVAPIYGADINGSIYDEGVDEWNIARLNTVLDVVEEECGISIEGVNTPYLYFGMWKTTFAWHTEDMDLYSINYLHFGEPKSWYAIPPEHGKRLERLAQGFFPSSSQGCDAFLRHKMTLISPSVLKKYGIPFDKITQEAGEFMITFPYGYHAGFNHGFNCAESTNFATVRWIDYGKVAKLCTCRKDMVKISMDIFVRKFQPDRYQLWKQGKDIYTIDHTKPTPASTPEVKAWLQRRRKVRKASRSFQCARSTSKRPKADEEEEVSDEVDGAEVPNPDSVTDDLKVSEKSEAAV
# RPL19A-GFP yeast – yeast TOR pathway RPL19A-GFP modulation | percent response vs DMSO, % at 10 µM | AID 2025 | 330,000 tested, 0.3% active | S. cerevisiae RPL19A-GFP strain, flow cytometry, 3 h; stronger effect = lower value;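 active means percent response vs DMSO below 50%; inconclusive means fewer than 70 events counted for the yeast strain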;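 further: median channel GFP fluorescence of the barcoded RPL19A-GFP strain; ratio of sample median GFP to plate DMSO average so 100% = DMSO; lower means less RPL19A-GFP as with rapamycin TOR inhibition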
# MEP2-GFP yeast – alters MEP2-GFP fluorescence in TOR pathway yeast screen; S. cerevisiae MEP2-GFP strain, flow cytometry GFP, 3 h; 100% = DMSO control level; GFP response vs DMSO, % at 10 µM; 330,000 tested, 0.51% active; AID 2016;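 active means GFP response versus DMSO above a set limit, roughly screen mean plus 3 SD, cut at about 180% in these data; inconclusive means fewer than 70 cells counted for a yeast strain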;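 further: median GFP fluorescence of the barcode-gated MEP2-GFP cells per well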
# LAP4 TOR yeast – modulators of TOR pathway LAP4-GFP in S. cerevisiae | S. cerevisiae LAP4-GFP multiplex, flow cytometry GFP, 3 h; median GFP as percent of DMSO wells | GFP response vs DMSO, % at 10 µM | 320,000 tested, 0.34% active | AID 2023;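 active means GFP response vs DMSO above a set limit, about the screen mean plus 3 SD, cut at about 150% in these data; inconclusive means under 70 cell events counted for the yeast strain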
# The depositor's hits bear a star; u = inconclusive; x = no result given; [ ] = remark or other dose.
SMILES,AGP1-GFP MLPCN,CIT2 TOR yeast,JMJD2C inh,RPL19A-GFP yeast,MEP2-GFP yeast,LAP4 TOR yeast
CCOC(=O)c1ccc(NC(=O)c2ccc3c(c2)C(=O)N(Cc2cccnc2)C3=O)cc1,126,87,-6,84,92,168*
CCc1ccc2nc(SCC(=O)NCC3CCCO3)c(C#N)cc2c1 (centres undefined),110,110,-1,106,102,108
COc1ccc(NC(=O)CN(C)CC(=O)Nc2sc3c(c2C#N)CCC3)cc1,97,95,x,95,100,96
Cc1ccc(C(=O)OC2CCN(c3ccc([N+](=O)[O-])cc3)CC2)cc1,u,u,4,42*[may fluoresce violet],239*[may fluoresce violet],u
O=C(Nc1nc(-c2ccccn2)cs1)c1ccc(Cl)s1,22,u,2,69,233*[may fluoresce violet],312*[may fluoresce violet]
N=c1c(C(=O)NCCc2ccccc2)cc2c(=O)n3ccccc3nc2n1CC1CCCO1 (centres undefined),u,u,-2,22*[may fluoresce violet],u,u
CC(=O)N/C(=C\c1ccccc1)C(=O)OC(C)C(=O)Nc1ccccc1F (centres undefined),89,81,-4,93,93,93
Cc1ccccc1OCC(=O)N1CCCc2ccccc21,105,102,-2,104,105,103
COc1ccc(C(=O)O/N=C2\C(=O)N(C)c3ccccc32)cc1,88,112,-2,97,99,138
O=S(=O)(c1ccc(Cl)cc1)N1CCN(c2ncnc3sccc23)CC1,91,81,0,85,83,105
CCOc1ccc(S(=O)(=O)NCc2ccncc2)cc1,113,106,4,104,109,97
O=C(COC(=O)C1=COCCO1)Nc1ccc(Br)cc1Br,83,84,-8,92,95,91
O=C(O)C1CCC(NSc2ccccc2[N+](=O)[O-])CC1 (centres undefined),90,96,-17,90,96,199*
Cc1ccc(S(=O)(=O)N(CC(=O)NCc2ccco2)Cc2ccccc2F)cc1,x,x,21,x,x,x
O=C(c1c(F)cccc1F)N1CCCC(c2nc(-c3ccc(F)cc3)no2)C1 (centres undefined),100,101,0,101,105,94
O=C(CN(C1CCCCC1)S(=O)(=O)c1ccccc1)N1CCCC1,97,94,6,104,107,97
COc1ccc(NC(=O)c2ccc(OCc3c(C)noc3C)c(OC)c2)cn1,u,u,-6,53,190*[may fluoresce violet],72
O=[N+]([O-])c1c(NCCCO)cc(Sc2nc3ccccc3s2)c2nonc12,98,90,-2,98,98,113
CCCCn1c(=O)[nH]c(=O)c2c1nc(-c1cc(Cl)c(OC)c(OC)c1)n2C,90,93,52*,96,99,90
COc1ccc2[nH]c3ccccc3c2c1,99,113,0,101,105,105
O=c1c(O)cccc2cc(O)c(O)c(O)c12,90,76,87*,83,95,112
COc1ccccc1-c1nnc(NC(=O)c2ccc3c(c2)OCO3)s1,99,115,x,97,272*,124
COc1ccc(/C=N/NC(=O)CCC(=O)Nc2ccc(Br)cc2)c(OC)c1,u,u,6,43*[may fluoresce violet],830*[may fluoresce violet],79
O=C(CNc1cc(S(=O)(=O)N2CCOCC2)ccc1NCC1CCCO1)Nc1cccc(F)c1 (centres undefined),86,85,-20,70,91,76
CCOc1nnc(C)c2c(C)n(-c3cccc(OC)c3)nc12,35,113,7,56,317*,94
SMILES,AGP1-GFP MLPCN,CIT2 TOR yeast,JMJD2C inh,RPL19A-GFP yeast,MEP2-GFP yeast,LAP4 TOR yeast
Cc1ccc(-n2ncc3c(=O)n(CC(=O)NC4CCCC4)cnc32)cc1C,x,u,-8,39*[may fluoresce violet],u,82
COc1ccc(CCC(=O)N2CCCc3ccccc32)cc1,u,u,20,50,649*[may fluoresce violet],73
COc1ccc(-c2cc(C(=O)N3CCN(S(=O)(=O)c4ccc(C)cc4)CC3)[nH]n2)cc1,117,108,-6,104,119,108
Cc1c(C(=O)Nc2ccccc2)cnn1-c1ccccc1,127,77,5,95,137,155*
CC(C)(C)[C@@H]1COC(=O)[C@H](Cc2ccc(F)cc2)C/C=C\C[C@H](CC(=O)N(CCO)Cc2ccccc2)C(=O)N1,96,95,-2,96,99,98
Cc1c(C(=O)Nc2ccc3nc(N4CCOCC4)sc3c2)oc2ccccc12,101,96,-1,98,102,111
CC(CN1CCCC1)OC(=O)COc1ccccc1 (centres undefined),101,x,50*,101,96,91
Cc1oc2cc3oc(=O)c(CCC(=O)N4C[C@H]5C[C@@H](C4)c4cccc(=O)n4C5)c(C)c3cc2c1C,99,98,u,96,100,99
CN1CC=C2C(C#N)=C(N)C(C#N)(C#N)[C@H](c3cccc(Cl)c3)C2C1 (some centres undefined),100,96,-9,99,98,97
CN(C)c1c2ccccc2nc2c(F)c(F)c(F)c(F)c12,u,u,-24,65,188*[may fluoresce violet],68
NC(=O)C1CCN(C(=S)NCCc2ccccc2)CC1,89,195*,0,86,492*,105
CSc1cccc(NC(=O)C2CCCN(S(=O)(=O)c3cccs3)C2)c1 (centres undefined),u,u,-10,16*[may fluoresce violet],u,u
O=C(NC1CCCCC1)c1ccc(N2CCCC2=O)cc1,u,x,x,30*[may fluoresce violet],322*[may fluoresce violet],91
Cc1ccc2nc3c(cc(C(=O)NCc4ccco4)c(=N)n3C3CCCC3)c(=O)n2c1,u,u,-17,26*[may fluoresce violet],u,u
COc1ccc(NC(=O)CSc2nccn2-c2ccccc2)c(OC)c1,114,79,4,67,108,109
Cc1nn(CC(=O)N2CCOCC2)c(=O)c2c1sc1ccccc12,u,u,-9,17*[may fluoresce violet],171,83
CC(Oc1ccc2c3c(c(=O)oc2c1)CCC3)C(=O)NCCN1CCOCC1 (centres undefined),108,102,-6,104,111,101
COCCOCC(O)CN1CCN(c2ccc(C)cc2)CC1 (centres undefined),103,104,-20,99,114,99
CCOc1ccccc1NC(=O)CSc1nccn1-c1ccccc1,u,u,2,x,264*[may fluoresce violet],90

# Screening results (PubChem)
